# Screening data deposited in PubChem by National Center for Advancing Translational Sciences (NCATS).
# KB-3-1 cytotox: qHTS assay for MDR1-selective chemotherapeutics: Primary screen using the parental adenocarcinoma cell KB-3-1 | KB-3-1 viability, CellTiter-Glo ATP luminescence, 72 h | Potency, µM (series often up to 46.1 µM), hits mostly cytotoxic | 1.4% of 400,000 active | AID 1347075, 2019; also: % is scaled to controls: 0 for no effect and ±100 for the full control effect; nearly all actives have a fitted effect of over 60% in size
#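 Parental KB-3-1 viability, qHTS format: 72 h compound exposure, 37 °C; CellTiter-Glo; media-only wells and DMSO plates as controls; concentration-effect fits on corrected data.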
# MCF10A rereplic: A quantitative high throughput screen for small molecules that induce DNA re-replication in MCF 10a normal breast cells. MCF 10A DNA re-replication, Hoechst nuclear intensity, 48 h. Potency, µM (titrated, usually from 46.1 µM), without a hit: at the highest dose activity, positive = re-replication, hits mostly activators. 2.9% of 350,000 active; also: % of control where 0% means no effect; nearly all actives have a fitted effect of over 50% in size
# KB-V1 cytotox: qHTS assay for MDR1-selective chemotherapeutics: Primary screen using the drug-selected MDR subline cells KB-V1. KB-V1 MDR cells viability, CellTiter-Glo, 72 h. Potency, µM (doses to about 46.1 µM), hits mostly cytotoxic. 3.4% of 400,000 active; also: % is scaled to controls: 0 for no effect and ±100 for the full control effect; nearly all actives have a fitted effect of over 60% in size
#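 Cytotoxicity toward P-gp-expressing KB-V1 cells was determined as loss of CellTiter-Glo luminescence after 72 h at 37 degrees C. Compounds were tested in quantitative HTS format across a concentration range, with curves fitted to normalized data.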
# SW480 rereplic: A quantitative high throughput screen for small molecules that induce DNA re-replication in SW480 colon adenocarcinoma cells; Potency, µM (highest dose often 46.1 µM), inactives show top-dose re-replication activation, hits mostly activators; SW480 DNA re-replication, Hoechst DNA content imaging, 48 h; AID 624297, 2012; 1.8% of 340,000 active; also: % of control where 0% means no effect; nearly all actives have a fitted effect of over 55% in size
#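 Cells (250 per well) received 23 nL compound or DMSO by pin tool and were kept 48 hr at 37 C, 5% CO2. Nuclei were then stained with Hoechst for 40 min and scanned for DNA content.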
# PINK1 expr mod: A Quantitative High throughput Screen to Identify Chemical Modulators of PINK1 Expression. 0.2% of 410,000 active. Potency, µM (top dose mostly 76.6 µM), for the others: at the highest dose activation (PINK1 increase), most hits filed as activators. PINK1 immunofluorescence, high-content cytometry, 24 h; active = well fitted activation curve with a large enough effect; inconclusive = small, poorly fitted or top-dose-only effect; cell line not stated here; also: % of control where 0% means no effect; nearly all actives have a fitted effect of over 65% in size
#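 PINK1 protein, normally rapidly degraded, was detected by immunofluorescence after 24 hour compound treatment of a stable cell line. Titration data (5 concentrations) came from laser-scanning cytometry, with CCCP-treated wells as controls.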
# ALOX12 inh: Primary qHTS assay for inhibitors of human arachidonate 12S-lipoxygenase (ALOX12): Round 2; Polyunsaturated fatty acid lipoxygenase ALOX12 (Homo sapiens), P18054; purified 12hLO, xylenol orange hydroperoxide absorbance; Potency, µM (top dose mostly 108 µM), without a hit: at the top dose activity change, negative = inhibition, usual class: inhibitors; 1.1% of 580,000 active; AID 1671190, 2021; also: % is scaled to controls: 0 for no effect and ±100 for the full control effect
# Target sequence (P18054 whole entry, looked up): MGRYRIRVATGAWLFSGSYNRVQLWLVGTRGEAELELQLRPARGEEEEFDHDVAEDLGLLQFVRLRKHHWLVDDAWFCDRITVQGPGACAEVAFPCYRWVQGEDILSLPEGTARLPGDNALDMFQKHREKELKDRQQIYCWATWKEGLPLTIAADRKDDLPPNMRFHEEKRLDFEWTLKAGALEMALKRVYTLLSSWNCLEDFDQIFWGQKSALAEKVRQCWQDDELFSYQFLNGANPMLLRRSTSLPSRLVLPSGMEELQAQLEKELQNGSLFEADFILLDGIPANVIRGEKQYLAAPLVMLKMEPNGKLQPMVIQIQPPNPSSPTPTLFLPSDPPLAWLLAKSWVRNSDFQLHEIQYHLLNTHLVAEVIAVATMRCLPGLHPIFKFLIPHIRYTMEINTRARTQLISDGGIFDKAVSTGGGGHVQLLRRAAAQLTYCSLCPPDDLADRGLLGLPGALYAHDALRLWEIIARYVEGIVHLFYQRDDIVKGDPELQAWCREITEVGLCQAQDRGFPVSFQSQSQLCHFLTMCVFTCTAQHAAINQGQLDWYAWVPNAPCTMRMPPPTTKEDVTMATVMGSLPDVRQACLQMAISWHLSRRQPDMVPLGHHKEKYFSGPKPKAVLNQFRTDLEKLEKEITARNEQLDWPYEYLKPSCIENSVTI
#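 Hydroperoxide product was detected by ferrous iron/xylenol orange as the 573 to 405 nm absorbance ratio. Arachidonic acid at 40 uM (final) was turned over for 30 min at room temperature by 150 nM human 12hLO, pH 7.0 Hepes buffer, after 15 min compound preincubation.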
# Numbers without * were called inactive; i = inactive; ? = inconclusive; . = no result shown; [ ] = remark or other dose. Compounds with a hit are over-represented: about 5.8% of the library has one in this group of screens. Unless noted, calls follow the shape of the dose curve; as a rule, active = well fitted curve in the direction sought with a large enough effect; inconclusive = small, poorly fitted or top-dose-only effect, or another doubt; inactive = no such curve, though single readings can be large; an effect the other way counts as inactive or inconclusive. Potency is read from the fitted curve at half-maximal effect.
SMILES,KB-3-1 cytotox,MCF10A rereplic,KB-V1 cytotox,SW480 rereplic,PINK1 expr mod,ALOX12 inh
CN1CCC(CNC(=O)Nc2csc3ccccc23)CC1,i,-1%,i,-4%,2%,40µM*
Cc1cc(Cl)c2c(c1)[C@]1(C(=O)N2)[C@@H]2C(=O)N(Cc3ccccc3)C(=O)[C@@H]2[C@@H]2CCCN21,?,9%,?,16%,-2%,0%
COc1cc(OC)c(NC(=O)c2c(C)nn(-c3ccc(C)cc3)c2-n2cccc2)cc1Cl,23µM*,.,?,.,6%,-19%
Cc1ccn2c(Nc3ccc4c(c3)OCO4)c(-c3ccc(C)o3)nc2c1,i,.,i,.,-1%,?
CCSc1nc2ccccc2n1C(=O)/C=C/c1ccc(OC)c(OC)c1,?,4.1µM*,?,5.8µM*,1%,0%
CCc1cc(=O)oc2c(C)c(OCC(=O)c3ccc(OC)cc3)ccc12,.,.,.,.,.,25%
Cc1cc2oc(=O)cc(CSc3nncs3)c2cc1C,.,.,.,.,.,-1%
COc1cccc2c1O/C(=N\O)C(C(=O)Nc1ccc(C)cc1)C2 (stereo unspecified),4.1µM*,18µM*,i,?,2%,0%
C=CCOC(=O)C1=C(C)NC(SCC)=C(C#N)C1c1ccc(Cl)cc1 (stereo unspecified),?,23µM*,23µM*,?,?,-22%
CCc1ccc(CCC(=O)N2CCCC2)cc1,.,.,.,.,.,-1%
C[C@H]1[C@@H]2[C@@H](O)C([C@H](C)C(=O)N3CCCC3)CC[C@@]2(C)CC[C@@H]1NC(=O)COc1ccccc1 (stereo partly specified),.,.,.,.,.,59%
Cc1cccc(-c2nnc(NC(=O)c3ccc(Cl)cc3)o2)c1,?,15µM*,13µM*,?,?,-13%
O=C(Nc1nc(-c2ccccc2)cs1)C1CCCCN1S(=O)(=O)c1ccccc1 (stereo unspecified),i,6%,?,-2%,1%[38.3 µM],-18%[57.4 µM]
Cc1ccc(CCNC(=O)CCc2nc(CS(=O)(=O)c3ccccc3)no2)cc1,.,.,.,.,.,3%
CC(C)OCCCn1c(=NC(=O)c2cccs2)c(C#N)cc2c(=O)n3ccccc3nc21,i,12µM*,?,21µM*,7%,5%
COc1ccc(NC(=O)C(Cl)=C(Cl)Cl)cn1,?,21µM*,?,?,-2%,-9%
O=C(Nc1ccccc1)N1CCCC(Cn2c(C3CC3)nc3cccnc32)C1 (stereo unspecified),.,.,.,.,.,49%
O=C(CSc1nnc(CCc2ccccc2)n1-c1ccc(Cl)cc1)c1ccccc1,i,?,?,-5%,?,?
Nc1nc(=S)c2[nH]cnc2[nH]1,1µM*,?,0.73µM*,19%,0%,?
COc1ccc(NC(=O)C2CCC(N3C(=O)C4C5C=CC(C5)C4C3=O)CC2)cc1 (stereo unspecified),i,-3%,i,1%,1%,0%
O=C1Nc2ccccc2O[C@H]2C[C@@H]1N(Cc1ccccc1Cl)C2,.,.,.,.,.,-7%[176 µM]
CCN(CCCNC(=O)CCCN1C(=O)COc2ccc(C)cc21)c1cccc(C)c1,i,3%,12µM*,-3%,1%[38.3 µM],-30%
C=CCn1c(=O)c(C(=O)NCc2ccccc2Cl)c(O)c2ccccc21,?,23µM*,i,-50%,15%,18%
Oc1c(/C=C/C=C/C=Nc2ccccc2)sc(=S)n1Cc1ccccc1,i,?,i,-12%,2%,13µM*
CCn1cnc2c1c(=O)n(CC(=O)N1CCN(C)CC1)c(=O)n2Cc1ccccc1,.,.,.,.,.,4%
Cc1nonc1CC(=O)N1CCCC(CNS(=O)(=O)c2cccs2)C1 (stereo unspecified),.,.,.,.,.,-6%
CC[N+](C)(C)c1ccc(/C=C/c2ccc3ccccc3n2)cc1,2.9µM*,.,i,.,5µM*,.
